The test system of experiment [1] is Plasmodium falciparum Sir2 (PF13_0152, Sir2A). Briefly: Plasmodium falciparum Sir2A binding compounds – biochemical, small-molecule microarray, 635 nm fluorescence, primary screen (AID 1098).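 Note: score merges spot fluorescence intensity with its signal-to-noise ratio.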 The settings on record: fluorescence 635 nm, higher = more signal.
Experiment [2] is described as follows: probe aDKK1 binding to arrayed compounds – biochemical, biotinylated probe, 635/667 nm fluorescence, primary screen (AID 1099).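 Note: score merges 667nm spot fluorescence with signal to noise across triplicate slides; reference of the scale not given here.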 To be noted: small-molecule microarray, higher = more signal.
A short description of experiment [3]: probe aCHRDL2 binding to arrayed compounds – biochemical, biotinylated probe, 635/667 nm fluorescence, primary screen (AID 1100). To be noted: small-molecule microarray, higher = more signal.
Experiment [4] is described as follows: change in splice reporter luminescence, either direction, cell-based, HEK293, spliceosome inhibition project, primary screen (AID 1101).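 Note: HEK293 cells carrying a splicing-competent luciferase reporter gene; test concentration not given here.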 To be noted: HEK293 splicing luciferase reporter, 24 h, higher = more signal, called active from +8 up or from −8 down. In general terms: In a reporter assay the amount or activity of a reporter protein is the signal.
Experiment [5] concerns the target Fibroblast growth factor 10 (Homo sapiens) (UniProt O15520). Briefly: compounds binding fibroblast growth factor 10 – biochemical, small-molecule microarray, 635 nm fluorescence, primary screen (AID 1102). The settings on record: FGF10 binding, fluorescence 635 nm, higher = more signal.
Experiment [6] has as its system glycogen synthase kinase-3 (GSK3A per assay name; protocol says GSK3B). Briefly: compounds binding glycogen synthase kinase-3 – biochemical, small-molecule microarray, 635 nm fluorescence, GSK3A, primary screen (AID 1103). Note: the record names both GSK3A and GSK3B. The settings on record: fluorescence 635 nm, higher = more signal.
Experiment [7] deals with Epidermal growth factor receptor (Homo sapiens) (UniProt P00533). Description: compounds binding epidermal growth factor receptor – biochemical, small-molecule microarray, 635 nm fluorescence, primary screen (AID 1104).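 Note: score merges 667 nm emission intensity with spot signal to noise over triplicate slides.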 To be noted: EGFR binding, higher = more signal.
In experiment [8] the target is Follistatin-related protein 3 (Homo sapiens) (UniProt O95633). Description: compounds binding follistatin-related protein 3 – biochemical, small-molecule microarray, 635 nm fluorescence, primary screen (AID 1105).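 Note: score merges emission near 667 nm and signal to noise per printed spot across three slides.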 To be noted: FSTL3 binding, higher = more signal.
Experiment [9] addresses Dickkopf-related protein 1 (Homo sapiens) (UniProt O94907). Description: small molecules binding DKK1 protein – biochemical, small-molecule microarray, 635 nm fluorescence scan, primary screen (AID 1106).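 Note: score merges emission near 667 nm with signal to noise over three replicate slides.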 To be noted: higher = more signal.
For experiment [10], the system named is Inhibin beta A chain (activin A). Description: small molecules binding activin A – biochemical, small-molecule microarray, 635 nm fluorescence scan, primary screen (AID 1107).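 Note: mouse activin A protein probed at 4.33 µg/mL on printed slides; score merges bound-protein fluorescence near 667 nm with spot signal-to-noise.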 To be noted: INHBA, higher = more signal.

The source of these data is PubChem BioAssay.

Calls of active or inactive are those of the source.

Dickkopf-related protein 1 (Homo sapiens), sequence (O94907 whole entry, looked up): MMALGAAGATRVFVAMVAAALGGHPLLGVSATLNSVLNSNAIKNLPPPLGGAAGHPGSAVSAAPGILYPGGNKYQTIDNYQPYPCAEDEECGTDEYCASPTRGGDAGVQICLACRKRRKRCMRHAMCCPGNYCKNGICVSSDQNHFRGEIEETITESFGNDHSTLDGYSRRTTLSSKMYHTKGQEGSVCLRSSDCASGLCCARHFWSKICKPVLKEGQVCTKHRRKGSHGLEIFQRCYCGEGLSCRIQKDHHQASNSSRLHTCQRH
Follistatin-related protein 3 (Homo sapiens), sequence (O95633 whole entry, looked up): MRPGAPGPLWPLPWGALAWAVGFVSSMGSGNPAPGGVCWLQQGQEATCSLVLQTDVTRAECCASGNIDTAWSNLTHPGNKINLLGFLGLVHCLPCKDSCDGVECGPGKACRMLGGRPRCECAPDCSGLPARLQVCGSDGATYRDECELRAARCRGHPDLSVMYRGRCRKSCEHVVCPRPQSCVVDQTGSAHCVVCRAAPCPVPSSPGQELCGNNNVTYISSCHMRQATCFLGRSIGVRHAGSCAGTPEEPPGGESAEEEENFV
Fibroblast growth factor 10 (Homo sapiens), sequence (O15520 whole entry, looked up): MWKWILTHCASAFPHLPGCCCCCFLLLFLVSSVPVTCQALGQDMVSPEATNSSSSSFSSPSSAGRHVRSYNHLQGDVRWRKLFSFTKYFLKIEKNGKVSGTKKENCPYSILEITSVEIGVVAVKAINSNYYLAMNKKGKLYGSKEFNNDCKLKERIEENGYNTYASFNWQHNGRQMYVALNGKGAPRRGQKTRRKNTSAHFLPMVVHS
Epidermal growth factor receptor (Homo sapiens), sequence (P00533 whole entry, looked up): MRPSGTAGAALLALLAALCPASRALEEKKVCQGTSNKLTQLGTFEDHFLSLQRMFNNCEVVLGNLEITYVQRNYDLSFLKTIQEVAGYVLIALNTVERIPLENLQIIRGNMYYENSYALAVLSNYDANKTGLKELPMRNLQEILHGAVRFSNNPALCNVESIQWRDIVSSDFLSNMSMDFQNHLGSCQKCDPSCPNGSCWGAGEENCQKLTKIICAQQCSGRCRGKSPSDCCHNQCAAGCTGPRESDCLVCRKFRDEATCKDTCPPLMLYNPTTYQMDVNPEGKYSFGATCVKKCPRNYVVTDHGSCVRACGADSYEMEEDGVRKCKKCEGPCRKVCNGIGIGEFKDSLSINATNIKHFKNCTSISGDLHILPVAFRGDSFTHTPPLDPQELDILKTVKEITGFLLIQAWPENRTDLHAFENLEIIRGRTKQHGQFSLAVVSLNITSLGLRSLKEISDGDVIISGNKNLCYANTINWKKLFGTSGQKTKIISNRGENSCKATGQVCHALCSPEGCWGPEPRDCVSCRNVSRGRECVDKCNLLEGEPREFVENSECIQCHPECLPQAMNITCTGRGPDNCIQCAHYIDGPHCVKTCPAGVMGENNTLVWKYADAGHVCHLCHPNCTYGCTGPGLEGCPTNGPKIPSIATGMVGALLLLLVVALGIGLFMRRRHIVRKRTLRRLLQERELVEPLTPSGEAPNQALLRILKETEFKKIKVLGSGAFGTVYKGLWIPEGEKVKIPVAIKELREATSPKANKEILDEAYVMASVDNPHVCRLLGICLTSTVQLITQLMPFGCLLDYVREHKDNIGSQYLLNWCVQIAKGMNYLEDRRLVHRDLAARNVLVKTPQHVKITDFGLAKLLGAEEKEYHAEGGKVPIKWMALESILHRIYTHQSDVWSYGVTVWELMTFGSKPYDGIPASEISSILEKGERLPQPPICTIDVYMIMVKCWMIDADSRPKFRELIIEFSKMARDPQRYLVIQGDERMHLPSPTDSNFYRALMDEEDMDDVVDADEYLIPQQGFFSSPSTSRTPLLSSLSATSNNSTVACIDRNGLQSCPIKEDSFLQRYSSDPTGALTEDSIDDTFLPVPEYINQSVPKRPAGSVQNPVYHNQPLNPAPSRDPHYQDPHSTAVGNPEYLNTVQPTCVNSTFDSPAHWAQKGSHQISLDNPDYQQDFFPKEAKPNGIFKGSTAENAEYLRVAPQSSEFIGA

Consider `COC(=O)C(CC#Cc1ccc2c(c1)[C@]1(C(=O)N2)[C@H](c2ccc(O)cc2)N2[C@H](c3ccccc3)[C@H](c3ccccc3)OC(=O)[C@H]2[C@@H]1C(=O)N1CCc2cc(OC)c(OC)cc2C1)C(=O)OC`, for which the composite z-score in experiment [1] came to 1.38; in experiment [2] it was 0.505; in experiment [3], 0.724; in [5], 0.817; in [6], 1.32; in experiment [7] it was 0.708. The results for the composite z-score in experiment [8], in experiment [9] and in [10] were 1.29, 1.06 and -0.0531, respectively. Further, the z-score in experiment [4] was -0.541 (inactive).
Regarding `CN(C)CCCCNC(=O)[C@H]1C[C@H]2C(=O)NCC(=O)N2[C@H]1c1cccc(OCCO)c1`, the composite z-score in experiment [1] is 0.828; in experiment [2], -0.173; in experiment [3] it was 0.084; in [5], 1.02; in [6], -0.54; in [7], 0.138. Moreover, the composite z-score is 0.186 in [8], 0.168 in experiment [9] and -0.09 in [10]. Also, in experiment [4], the z-score is -0.706 (inactive).
Regarding `Cc1c(NC(=O)/C(C#N)=C/c2ccc(Cl)cc2)c(=O)n(-c2ccccc2)n1C`, the composite z-score was 0.878 in [1]; -0.115 in [2]; 0.1 in experiment [3]; 0.938 in experiment [5]; 0.0624 in experiment [6]; 0.324 in experiment [7]. Also, the composite z-score in experiment [8] was 0.371; in experiment [9] it was 0.101; in [10] it was 0.311. Besides, the z-score in [4] was -0.0648 (inactive).
With `COc1ccc([Si](C)(C)[C@H]2[C@H](CC(=O)N3Cc4ccccc4C[C@H]3CO)O[C@@]3(C(=O)N(Cc4cccc(N5C(=O)c6cccc7cccc5c67)c4)c4ccccc43)[C@@H]2C)cc1`, the composite z-score is 1.63 in [1]; -0.37 in experiment [2]; -0.151 in experiment [3]; 1.31 in experiment [5]; 0.627 in experiment [6]; 0.774 in experiment [7]. The composite z-score was determined as 1.28 in experiment [8], 0.948 in experiment [9] and 1.2 in experiment [10]. Also, the z-score in [4] was -1.87 (inactive).
Take `CC(=O)n1cc(C(O)C2C=CC3C(=O)N(c4ccccc4)C(=O)C3N2Nc2ccccc2F)c2ccccc21` (stereo not given): the composite z-score in experiment [1] was 1.76; in experiment [2], -0.167; in experiment [3] it was 0.483; in experiment [5], -0.191; in experiment [6] it was -0.0798; in experiment [7] it was -0.801. Further, the composite z-score is -0.638 in experiment [8], -1.18 in experiment [9] and -0.551 in experiment [10]. The z-score in experiment [4] was -1.68 (inactive).
Turning to `CN1C(=O)C2C(C1=O)C1C=C(c3ccc(CO)cc3)C2C(c2cccs2)N1C` (stereo not given), the composite z-score in [1] was 0.609; in [2] it was 0.0014; in experiment [3], 0.381; in experiment [5], -0.0606; in [6], 0.378; in experiment [7] it was -0.2. For the same compound, the composite z-score in experiment [8] was -0.164; in experiment [9], -0.0556; in experiment [10], 0.779. In addition, in [4], the z-score was -0.516 (inactive).
Take `COCCOC(=O)N1C(=O)[C@@]2(c3cc(C#CCCO)ccc31)[C@H](c1ccc(O)cc1)N1[C@H](c3ccccc3)[C@H](c3ccccc3)OC(=O)[C@H]1[C@@H]2C(=O)N1CCc2cc(OC)c(OC)cc2C1`: the composite z-score in [1] is 1.16; in experiment [2], 0.058; in experiment [3] it was 0.342; in experiment [5], 1.39; in [6], 1.31; in [7] it was 0.878. Besides, the composite z-score stood at 1.44 in experiment [8], 0.993 in experiment [9] and 1.01 in experiment [10]. For the same compound, in experiment [4], the z-score was 0.305 (inactive).
With `COc1ccc(C#Cc2ccc3c(c2)[C@]2(C(=O)N3)[C@H](C(=O)Nc3nc4ccccc4s3)[C@H]3C(=O)O[C@H](c4ccccc4)[C@H](c4ccccc4)N3[C@@H]2c2ccc(OCCO)cc2)cc1`, the composite z-score in [1] is 0.937; in experiment [2], 0.72; in experiment [3] it was 0.766; in experiment [5], 1.17; in experiment [6], 1.3; in experiment [7] it was 0.209. Further, the composite z-score in [8] was 1.13; in experiment [9] it was 0.629; in [10], -0.37. The z-score in experiment [4] was -0.126 (inactive).
Turning to `C=C(COC)/C(=C/C[C@H](OC(=O)c1ccncc1)c1cccc(OCCO)c1)c1cnc2ccccc2c1`, the composite z-score was determined as 0.691 in experiment [1]; 0.199 in experiment [2]; 0.293 in experiment [3]; 1.05 in experiment [5]; 1.3 in experiment [6]; 0.855 in [7]. Besides, the composite z-score in [8] worked out at 1.45; in [9], 0.938; in experiment [10] it was 1.2. In experiment [4], the z-score was 0.0664 (inactive).
With `COCCOC(=O)N1C(=O)[C@@]2(c3cc(C#CC4(O)CCCCCC4)ccc31)[C@H](C(=O)NC[C@H](O)c1ccccc1)[C@H]1C(=O)O[C@H](c3ccccc3)[C@H](c3ccccc3)N1[C@@H]2c1ccc(O)cc1`, the composite z-score in [1] is 1.36; in experiment [2], 0.203; in experiment [3], 0.316; in experiment [5], 0.779; in experiment [6], 1.29; in experiment [7] it was -0.0406. For the same compound, the composite z-score in experiment [8] is 0.334; in experiment [9], -0.0026; in [10] it was 0.386. For the same compound, the z-score in experiment [4] is 0.209 (inactive).
Consider `CCOC(=O)C1=CC[C@@H](c2ccccc2)N(S(=O)(=O)C[Si](C)(C)C)[C@H]1c1ccccc1`, for which the composite z-score is 1.09 in [1]; 0.319 in experiment [2]; -0.0475 in experiment [3]; 0.78 in experiment [5]; 0.651 in [6]; 0.461 in experiment [7]. The composite z-score in [8] is 1.37; in [9], 0.405; in experiment [10] it was 0.193. Also, the z-score in experiment [4] is -1.02 (inactive).
In the case of `C=CCN1C(=O)[C@]2(O[C@H](CCn3cc([C@H](O)c4ccccc4)nn3)[C@@H]([Si](C)(C)c3ccc(OC)cc3)[C@@H]2C)c2cc(N3C(=O)c4cccc5cccc3c45)ccc21`, the composite z-score in experiment [1] is 0.783; in experiment [2], -0.168; in experiment [3] it was 0.195; in experiment [5], 0.57; in experiment [6] it was -0.549; in experiment [7], -0.795. Moreover, the values for the composite z-score in experiment [8], in experiment [9] and in experiment [10] were 0.187, -0.857 and -0.302, respectively. Besides, the z-score in [4] was -1.18 (inactive).
In the case of `COc1cccc(C[C@H]2C[C@@H](CO[Si](C(C)C)(C(C)C)C(C)C)N3C(=O)[C@@]4(C(C)=O)O[C@@]23[C@@H]2C(=O)N(C)C(=O)[C@@H]24)c1`, the composite z-score was 0.95 in [1]; -0.0648 in experiment [2]; -0.197 in [3]; 1.22 in experiment [5]; 0.5 in [6]; 0.494 in experiment [7]. For the same compound, the composite z-score in [8] was 1.17; in [9], 1.62; in experiment [10], -0.0336. The z-score in [4] is -0.989 (inactive).
As for `COc1ccc(CCNC(=O)[C@@]2(C)c3ccccc3C(=O)N(Cc3cc(C(F)(F)F)cc(C(F)(F)F)c3)[C@H]2c2ccc(CO)cc2)cc1`, the composite z-score in experiment [1] was 0.569; in [2], 1.64; in experiment [3] it was 1.02; in [5] it was 0.329; in experiment [6], 0.651; in experiment [7], 0.875. Besides, the composite z-score in experiment [8] is 0.371; in [9] it was 0.338; in experiment [10], -0.307. In experiment [4], the z-score was -0.926 (inactive).
